The panel holds about 83,000 compounds, 20% with a hit somewhere; the sample as a whole holds those more often.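 A percent growth of 40 corresponds to 60% growth inhibition; 0 means no net growth; -100 means all cells died. Active threshold: below 10.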 Values without a mark were called inactive. The source made the active and inactive calls.
Test system: TK-10 renal
Experiment: NCI-60 one-dose screen, 48 h (100 = growth as untreated, 0 = no growth, -100 = all killed)
Details: 10 µM

Row | Structure (SMILES) | growth
1 | COc1cc2cc(C(=O)N3C[C@@H](CCl)c4c3cc(OC(=O)N3CCN(C)[C@@H]5CSSC[C@H]53)c3ccccc43)[nH]c2c(OC)c1OC | -28.4% (active)
2 | CC1=C(CCC=O)C2=C(C)C3(CC3)[C@@](C)(O)C(=O)C2=C1 | -91.6% (active)
3 | COC(=O)C[C@](O)(CCC(C)C)C(=O)O[C@@H]1C(OC)=C[C@]23CCCN2CCc2cc4c(cc2[C@H]13)OCO4 | -23.8% (active)
4 | O=C(/C=C/c1ccc(Cl)cc1)c1nc2ccccc2n1Cc1ccc(F)cc1 | 58.1%
5 | CC[C@]12C=CCN3CC[C@@]4(c5ccc(OC)cc5N(C)[C@H]4[C@@](O)(C(=O)OC)[C@@H]1OC(=O)CCC[P+](C1CCCCC1)(C1CCCCC1)C1CCCCC1)[C@@H]32 | -48.6% (active)
6 | CC1=C2C(=C[C@@](C)(COP(=O)(Oc3ccccc3)Oc3ccccc3)[C@@H]2O)C(=O)[C@@](C)(O)C12CC2 | -22.2% (active)
7 | CC(=O)Oc1ccccc1C(=O)NC([Se])=NC1CCCCC1 | -52.9% (active)
8 | CCOP(=O)(CC(F)(F)C(F)(F)F)OCC | 17%
9 | CC(C)C[C@H](NC(=O)CNC(=O)C[C@H]1O[C@@H]2OC3(C)CC[C@H]4[C@H](C)CC[C@@H]([C@H]1C)[C@@]24OO3)B(O)O | 12.1%
10 | C[C@H]1[C@@H](Oc2ccc(-c3cn(-c4ccnc5cc(Cl)ccc45)nn3)cc2)O[C@@H]2OC3(C)CC[C@H]4[C@H](C)CC[C@@H]1[C@@]24OO3 | 35.4%
11 | C[C@H]1[C@H](OC(=O)CCC(=O)N(CCCc2cn(-c3ccc([N+](=O)[O-])cc3)nn2)CCNc2ccnc3cc(Cl)ccc23)O[C@@H]2OC3(C)CC[C@H]4[C@H](C)CC[C@@H]1[C@@]24OO3 | 51.2%
12 | COc1cc2cc(C(=O)N3C[C@@H](CCl)c4c3cc(OC(=O)N3CCN(C)[C@@H]5CSSC[C@@H]53)c3ccccc43)[nH]c2c(OC)c1OC | 13.8%
13 | COc1cc2cc(C(=O)N3C[C@@H](CCl)c4c3cc(OC(=O)N3CCN(C(=O)CCC(=O)N5CCN(C)CC5)[C@@H]5CSSC[C@@H]53)c3ccccc43)[nH]c2c(OC)c1OC | 5.55% (active)
14 | COC(=O)c1ccc(-n2cc(CCCN(CCNc3ccnc4cc(Cl)ccc34)C(=O)CCC(=O)O[C@@H]3O[C@@H]4OC5(C)CC[C@H]6[C@H](C)CC[C@@H]([C@H]3C)[C@@]46OO5)nn2)cc1 | 60.5%
15 | O=C([Se]C1C=CCCC1)c1ccc(C(=O)[Se]C2C=CCCC2)s1 (centres undefined) | -80.9% (active)
16 | O=C(/C=C/c1cccc(Br)c1)c1nc2ccccc2n1Cc1ccc(F)cc1 | 80.2%
17 | CC[C@]12C=CCN3CC[C@@]4(c5ccc(OC)cc5N(C)[C@H]4[C@@](O)(C(=O)OC)[C@@H]1OC(=O)CCC[P+](c1ccc(C)cc1)(c1ccc(C)cc1)c1ccc(C)cc1)[C@@H]32 | -88.5% (active)
18 | O=C(NC([Se])=NC1CCCCC1)c1ccccc1 | 28.8%
19 | O=C(/C=C/c1ccc(F)cc1)c1nc2ccccc2n1Cc1ccc(F)cc1 | 12.2%
20 | O=C(/C=C/c1ccccc1)c1nc2ccccc2n1Cc1ccc(Br)cc1 | -47.9% (active)

Row | Structure (SMILES) | growth
21 | C=CC[Se]C(=O)c1cncc(C(=O)[Se]CC=C)c1 | -20.3% (active)
22 | COc1ccc(OC)c(/C=C/C(=O)c2nc3ccccc3n2Cc2ccc(F)cc2)c1 | 13.1%
23 | O=C(/C=C/c1ccc(F)cc1)c1nc2ccccc2n1Cc1ccc(Br)cc1 | -19.1% (active)
24 | CC[C@]12C=CCN3CC[C@@]4(c5ccc(OC)cc5N(C)[C@H]4[C@@](O)(C(=O)OC)[C@@H]1OC(=O)CCCC[P+](c1ccc(C)cc1)(c1ccc(C)cc1)c1ccc(C)cc1)[C@@H]32 | -91.3% (active)
25 | CC(C)N=C([Se])NC(=O)c1cccs1 | 56%
26 | CC1=C(CCC=NNC(N)=O)C2=C(C)C3(CC3)[C@@](C)(O)C(=O)C2=C1 | -10.5% (active)
27 | Cc1ccc2[nH]c(=S)n(-c3ccc(F)cc3)c(=O)c2c1 | 102%
28 | C#CC[Se]C(=O)c1ccc2n[se]nc2c1 | 65.1%
29 | CC1=C(COCCOC(=O)c2ccc(S(=O)(=O)F)cc2)C2=C(C)C3(CC3)[C@@](C)(O)C(=O)C2=C1 | 7.99% (active)
30 | CC12CCC3(CCC(=O)NCCCNc4ccnc5cc(Cl)ccc45)[C@@](C)(OO[C@]3(C)O1)O2 | -17.8% (active)
31 | O=C(/C=C/c1ccc(Br)cc1)c1nc2ccccc2n1Cc1ccc(Br)cc1 | 23.8%
32 | COC(=O)CCn1c(-c2ccc(-n3cc(-c4ccc(O[C@H]5O[C@@H]6OC7(C)CC[C@H]8[C@H](C)CC[C@@H]([C@H]5C)[C@@]68OO7)cc4)nn3)cc2)nc2ccccc21 | 30.4%
33 | CC1=C(C=O)C2=C(C)C3(CC3)[C@@](C)(O)C(=O)C2=C1 | 53.6%
34 | N#C[Se]CC(=O)Nc1cccc(C(F)(F)F)c1 | -79.8% (active)
35 | CCC[Se]C(=O)c1ccc(C(=O)[Se]CCC)s1 | -79.8% (active)
36 | C[C@H]1[C@@H](CC(=O)N[C@@H](Cc2coc3ccccc23)B(O)O)O[C@@H]2OC3(C)CC[C@H]4[C@H](C)CC[C@@H]1[C@@]24OO3 | 16.5%
37 | O=C(/C=C/c1ccco1)c1nc2ccccc2n1Cc1ccc(F)cc1 | 92.1%
38 | COC(=O)C[C@](O)(CCC(C)C)C(=O)O[C@H]1C(OC)=C[C@@]23CCCN2CCc2cc4c(cc2[C@@H]13)OCO4 | -16.4% (active)
39 | C[C@H]1[C@H](OC(=O)CCC(=O)N(CCCc2cn(-c3ccc(C#N)cc3)nn2)CCNc2ccnc3cc(Cl)ccc23)O[C@@H]2OC3(C)CC[C@H]4[C@H](C)CC[C@@H]1[C@@]24OO3 | 54.2%

Source: PubChem BioAssay (NCI)
